In PubChem BioAssay (NCATS):
“And” between values parts separate entries of the source, which are not always exact repeats. Equal values may be shown once. Inconclusive results are not listed. Entries that show only a call come without a potency. Values without a mark were called inactive. The source made the active and inactive calls. The call rests on the fitted dose curve; in most records, active means well fitted inhibition curve with a large enough effect; inconclusive means small, poorly fitted or top-dose-only effect; inactive means flat fitted curve, though single readings scatter.

Assays:
PAD = assay: qHTS profiling for inhibitors of Plasmodium falciparum proliferation (AID 504749); further: potency means the concentration at half of the fitted maximal effect; conditions: P. falciparum in erythrocytes, SYBR Green DNA, 72 h; series mostly up to 28.7 µM
Outline: (§1)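 SYBR Green fluorescence (ex 485 nm, em 535 nm) reports parasite DNA after 72 h compound exposure of infected red cells at 0.3% parasitemia, 2.5% hematocrit; signal normalized to 0.29 uM artemisinin and vehicle wells.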

PC15 = assay: as above; conditions: P. falciparum in erythrocytes, SYBR Green DNA, 72 h; series mostly up to 28.7 µM
Outline: as §1

PC26 = assay: as above; conditions: P. falciparum in erythrocytes, SYBR Green DNA, 72 h; series mostly up to 28.7 µM
Outline: as §1

PC49 = assay: as above; conditions: P. falciparum in erythrocytes, SYBR Green DNA, 72 h; series mostly up to 28.7 µM
Outline: as §1

SC27B = assay: as above; conditions: P. falciparum in erythrocytes, SYBR Green DNA, 72 h; series mostly up to 28.7 µM
Outline: as §1

TAB109 = assay: as above; conditions: P. falciparum in erythrocytes, SYBR Green DNA, 72 h; series mostly up to 28.7 µM
Outline: as §1

TAB113 = assay: as above; conditions: P. falciparum in erythrocytes, SYBR Green DNA, 72 h; series mostly up to 28.7 µM
Outline: as §1

TAB165 = assay: as above; conditions: P. falciparum in erythrocytes, SYBR Green DNA, 72 h; series mostly up to 28.7 µM
Outline: as §1

W2 = assay: as above; conditions: P. falciparum in erythrocytes, SYBR Green DNA, 72 h; series mostly up to 28.7 µM
Outline: as §1

KB-3-1 = assay: Cytotoxic Profiling of Annotated Libraries Using Quantitative High-Throughput Screening (AID 1296008); conditions: Five cell lines viability, CellTiter-Glo ATP luminescence, 48-72 h; max response: stronger effect = lower value
Outline: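 Cells exposed to compounds for 48 or 72 hr at 37 degrees Celsius. Viability read as ATP-coupled luminescence with CellTiter-Glo after 10 min at room temperature.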
Further: nearly all actives have a fitted effect of over 60% in size.

Compound | Potency (PAD) | Potency (PC15) | Potency (PC26) | Potency (PC49) | Potency (SC27B) | Potency (TAB109) | Potency (TAB113) | Potency (TAB165) | Potency (W2) | max response (KB-3-1)
COc1ccc(/C=C/C(=O)OCCC(C)C)cc1 | inactive | inactive | inactive | inactive | inactive | inactive | inactive | inactive | inactive | -0.838%
NC(=O)[C@H]1O[C@@H](O)[C@H](O)[C@@H](O)[C@@H]1O | inactive | inactive | inactive | inactive | inactive | inactive | inactive | inactive | inactive | 4.29%
O=C(O)/C=C/C(=O)Nc1ccc(S(=O)(=O)Nc2nccs2)cc1 | inactive | inactive | inactive | inactive | inactive | inactive | inactive | inactive | inactive | -6.18%
O=C(O)COc1ccccc1/C=N/NC(=O)c1ccncc1 | inactive | inactive | inactive | inactive | inactive | inactive | inactive | inactive | inactive | 4.6%
CC(C)(C)c1ccc2c(S(=O)(=O)O)c(C(C)(C)C)ccc2c1 | inactive | inactive | inactive | inactive | inactive | inactive | inactive | inactive | inactive | 3.96%
OCC(O)CO | inactive | inactive | inactive | inactive | inactive | inactive | inactive | inactive | inactive | 0.712%
COc1ccc2c(=O)c(C)c(-c3ccccc3)oc2c1CN(C)C | inactive | inactive | inactive | inactive | inactive | inactive | inactive | inactive | 6750 nM (active) | 2.73%
O=C(O)Cc1nn(Cc2ccc(Br)cc2F)c(=O)c2ccccc12 | inactive | inactive | inactive | inactive | inactive | inactive | inactive | inactive | inactive | 1.97%
Nc1nc(=O)n([C@@H]2CS[C@H](CO)O2)cc1F | inactive | inactive | inactive | inactive | inactive | inactive | inactive | inactive | inactive | 6.08%
FC(F)(F)COCC(F)(F)F | inactive | inactive | inactive | inactive | inactive | inactive | inactive | inactive | inactive | -9.66%
FC(F)(F)C(F)(F)C(F)(F)C(F)(F)C(F)(F)C(F)(F)F | inactive | inactive | inactive | inactive | inactive | inactive | inactive | inactive | inactive | 6.4%
C=CCCCCCCCCC(=O)OC | inactive | inactive | inactive | inactive | inactive | inactive | inactive | inactive | inactive | 9.89%
[O-][N+](=Nc1ccccc1)c1ccccc1 | inactive | inactive | inactive | inactive | inactive | inactive | inactive | inactive | inactive | -7.74%
O=C1[O][Bi][O]c2ccccc21 | inactive | inactive | inactive | inactive | inactive | inactive | inactive | inactive | inactive | -7.6%
Cc1ccc(S(=O)(=O)NCl)cc1 | inactive | inactive | inactive | inactive | inactive | inactive | inactive | inactive | inactive | 2.64%
O[C@@H]([C@H](O)[C@H](O)CBr)[C@H](O)CBr | inactive | inactive | inactive | inactive | inactive | inactive | inactive | inactive | inactive | -3.83%
S=C1SCN(Cc2ccccc2)CN1Cc1ccccc1 | inactive | inactive | inactive | inactive | inactive | inactive | inactive | inactive | inactive | 37.7%
CC(C)(COP(=O)(O)OP(=O)(O)OC[C@H]1O[C@@H](n2cnc3c(N)ncnc32)[C@H](O)[C@@H]1OP(=O)(O)O)C(O)C(=O)NCCC(=O)NCCS (stereo not given in full) | inactive | inactive | inactive | inactive | inactive | inactive | inactive | inactive | inactive | 7.71%
O=S(=O)(O)CC(S)CS (stereo not given) | inactive | inactive | inactive | inactive | inactive | inactive | inactive | inactive | inactive | 3.44%
CC(CC=O)CCCC(C)(C)O (stereo not given) | inactive | inactive | inactive | inactive | inactive | inactive | inactive | inactive | inactive | 7.65%
CCOc1ccc(S(=O)(=O)O)c2cccnc12 | inactive | inactive | inactive | inactive | inactive | inactive | inactive | inactive | inactive | 5.36%
C=C(C)C1CC=C(C)CC1 (stereo not given) | inactive | inactive | inactive | inactive | inactive | inactive | inactive | inactive | inactive | 7.51%

Compound | Potency (PAD) | Potency (PC15) | Potency (PC26) | Potency (PC49) | Potency (SC27B) | Potency (TAB109) | Potency (TAB113) | Potency (TAB165) | Potency (W2) | max response (KB-3-1)
O=C1CCC(=O)N1CO | inactive | inactive | inactive | inactive | inactive | inactive | inactive | inactive | inactive | -1.35%
CCCCC(CC)CCC(CC(C)C)OS(=O)(=O)O (stereo not given) | inactive | inactive | inactive | inactive | inactive | inactive | inactive | inactive | inactive | 11% and -8.89%
CCC(O)c1ccccc1 (stereo not given) | inactive | inactive | inactive | inactive | inactive | inactive | inactive | inactive | inactive | 7.91%
Nc1ncnc2c1ncn2CCOCP(=O)(O)O | inactive | inactive | inactive | inactive | inactive | inactive | inactive | inactive | inactive | -6.33%
Cc1ccc(S(=O)(=O)O)cc1C | inactive | inactive | inactive | inactive | inactive | inactive | inactive | inactive | inactive | 7.06%
NCCO/C=C/[C@H](N)C(=O)O | inactive | inactive | inactive | inactive | inactive | inactive | inactive | inactive | inactive | 0.921%
FC(F)(F)C(F)(F)C(F)(F)C(F)(F)C(F)(F)F | inactive | inactive | inactive | inactive | inactive | inactive | inactive | inactive | inactive | -12.9%
CC(=O)[C@H]1CC[C@H]2[C@@H]3C=CC4=CC(=O)CC[C@@]4(C)[C@H]3CC[C@]12C | inactive | inactive | inactive | inactive | inactive | inactive | inactive | inactive | inactive | -2.63%
COc1ccc(C(=O)c2ccc(C)cc2)c(O)c1 | inactive | inactive | inactive | inactive | inactive | inactive | inactive | inactive | inactive | 4.04%
CCCOc1cc(N)ccc1C(=O)OCCN(CC)CC | inactive | inactive | inactive | inactive | inactive | inactive | inactive | inactive | inactive | -11.4%
O=C(O)[C@H]1CN(C/C=C/P(=O)(O)O)CCN1 | inactive | inactive | inactive | inactive | inactive | inactive | inactive | inactive | inactive | 9.65%
O=C(O)CCCC/C=C(\c1ccccc1)c1cccnc1 | inactive | inactive | inactive | inactive | inactive | inactive | inactive | inactive | inactive | -9.78%
OCCCNc1ccccc1 | inactive | inactive | inactive | inactive | inactive | inactive | inactive | inactive | inactive | 2.06%
FC(F)OC(Cl)C(F)(F)F (stereo not given) | inactive | inactive | inactive | inactive | inactive | inactive | inactive | inactive | inactive | 0.674%
COc1ccc(C(=O)CCC(=O)O)c2ccccc12 | inactive | inactive | inactive | inactive | inactive | inactive | inactive | inactive | inactive | -0.566%
CCN(CC)CCCC(C)Nc1cc(/C=C/c2ccccc2Cl)nc2cc(Cl)ccc12 (stereo not given) | 1000 nM (active) | 2000 nM (active) | 5360 nM (active) | 8910 nM (active) | 2820 nM (active) | 2510 nM (active) | 1780 nM (active) | 2240 nM (active) | 601 nM (active) | 0.54%
CC(=O)Oc1cc(C(F)(F)F)ccc1C(=O)O | inactive | inactive | inactive | inactive | inactive | inactive | inactive | inactive | inactive | 0.097%
C=CC(=O)O | inactive | inactive | inactive | inactive | inactive | inactive | inactive | inactive | inactive | -9.21%
Cc1cc(=O)c(C(=O)N[C@@H](C(=O)N[C@@H]2C(=O)N3C(C(=O)O)=C(CSc4nnnn4C)CS[C@H]23)c2ccc(O)cc2)c[nH]1 | inactive | inactive | inactive | inactive | inactive | inactive | inactive | inactive | inactive | 0.794%
C[C@H](O)CN(C)C | inactive | inactive | inactive | inactive | inactive | inactive | inactive | inactive | inactive | 10.7%
CCCc1nc(C(C)(C)O)c(C(=O)OCc2oc(=O)oc2C)n1Cc1ccc(-c2ccccc2-c2nn[nH]n2)cc1 | inactive | inactive | inactive | inactive | inactive | inactive | inactive | inactive | inactive | -0.562%
